Our source for the Potency and outcome values is PubChem BioAssay (Tox21).

Results filed as inconclusive are left out. Active and inactive are the calls of the source. Unless noted, the call rests on the fitted dose curve; in most records, active means well fitted curve in the direction sought with a large enough effect in the repeat runs; inconclusive means weak or mixed curves; inactive means no such curve, though single readings can be large; an effect the other way counts as inactive or inconclusive.

Experiment [1] is described as follows: qHTS assay to identify small molecule HDAC inhibitors - cell viability counter screen (AID 1259365). Further: nearly all actives have a fitted effect of over 50% in size. Conditions: HCT-116 viability, CellTiter-Glo ATP luminescence, 2 h; series mostly up to 92.4 µM. The method in brief: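 HCT-116 (wild type), 1,500 cells/well, overnight 37C/5% CO2; compound in DMSO 2hr; CellTiter-Glo 30min RT; luminescence read.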
Experiment [2] is described as follows: qHTS assay to identify small molecule agonists of the sonic hedgehog signaling (Shh) pathway - cell viability counter screen (AID 1259366). Further: nearly all actives have a fitted effect of over 50% in size. Further: potency means the concentration at half of the fitted maximal effect. The conditions noted are these: NIH/3T3 Gli1-Luc viability, CellTiter-Fluor, 24 h; series mostly up to 92.4 µM. The method in brief: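 CellTiter-Fluor fluorescence read-out, 1 hr at 37C, added after 23hr compound exposure. Cells: 3T3 Gli1-Luc, an NIH/3T3 clone with stably integrated Gli1-Luc reporter, plated 4hr before compound.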

A short description of experiment [3]: qHTS assay to identify small molecule agonists of the sonic hedgehog signaling (Shh) pathway (AID 1259368; calls by dose curve; further: nearly all actives have a fitted effect of over 15% in size). The conditions noted are these: NIH/3T3 Gli1-Luc reporter, luciferase, 24 h; series mostly up to 92.4 µM. In outline:
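NIH/3T3-derived 3T3Gli1-Luc cells carrying a stably integrated Gli1 response element–firefly luciferase reporter were plated, left 4 hr at 37 C, then given compounds in DMSO for 24 hr. Luminescence was read 30 min after adding luciferase reagent.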

Experiment [4] is described as follows: qHTS assay to identify small molecule antagonists of the sonic hedgehog signaling (Shh) pathway (AID 1259369; calls by dose curve; further: nearly all actives have a fitted effect of over 45% in size; further: potency means the concentration at half of the fitted maximal effect). The conditions noted are these: NIH/3T3 Gli1-Luc reporter, Shh antagonist, luminescence 24 h; series mostly up to 92.4 µM. The method in brief: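 NIH/3T3-derived 3T3Gli1-Luc cells with stably integrated Gli1-Luc reporter were preincubated 4hr at 37 C, then given compounds in DMSO plus Shh conditioned medium and incubated 24hr. Firefly luciferase luminescence read after 30min reagent at room temperature.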

Experiment [5] is described as follows: qHTS assay to identify small molecule agonists of the androgen receptor (AR) signaling pathway in the presence of an antagonist - cell viability counter screen (AID 1259379). Further: nearly all actives have a fitted effect of over 25% in size. Further: potency means the concentration at half of the fitted maximal effect. The conditions noted are these: MDA-kb2 viability, CellTiter-Fluor, 16 h; series mostly up to 92.4 µM. The method in brief: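 MDA-kb2 human breast carcinoma cells (stable MMTV-luciferase, AR/GR responsive) were seeded 3,000 cells/well, pre-incubated 5 hr at 37C without CO2, then given 3.0uM nilutamide and compounds at 15 concentrations for 16 hr. Viability was read by CellTiter-Fluor fluorescence.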

Experiment [6] in a line: qHTS assay to identify small molecule agonists of the estrogen receptor beta (ER-beta) signaling pathway - cell viability counter screen (AID 1259380). Further: nearly all actives have a fitted effect of over 30% in size. Further: potency means the concentration at half of the fitted maximal effect. The conditions noted are these: ER-beta-bla HEK293T viability, CellTiter-Glo luminescence, 16 h; series mostly up to 92.4 µM. In outline: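 ER-beta-UAS-bla HEK293T cells in medium with 2% charcoal-stripped FBS were preincubated 6 hr at 37C, dosed with compound in DMSO for 16 hr, then after the bla read, CellTiter-Glo was added for 30 min at room temperature; luminescence recorded.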

Experiment [7] can be described thus: qHTS assay to identify small molecule antagonists of the estrogen receptor beta (ER-beta) signaling pathway - cell viability counter screen (AID 1259382). Further: nearly all actives have a fitted effect of over 55% in size. Further: potency means the concentration at half of the fitted maximal effect. Conditions: ER-beta-UAS-bla HEK293T viability, CellTiter-Glo luminescence, 16 h; series mostly up to 92.4 µM. The method in brief:
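ER-beta-UAS-bla HEK293T cells (2,000/well, 2% charcoal-stripped FBS) were pre-incubated 6 hr at 37C, then given compound plus 1nM final 17-beta-estradiol for 16 hr. Viability was read in the same wells by CellTiter-Glo luminescence after 30 min at room temperature.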

The target in experiment [8] is Estrogen receptor (Homo sapiens) (UniProt P03372). The experiment in a line: qHTS assay to identify small molecule agonists of the estrogen receptor alpha (ER-alpha) signaling pathway in the presence of an antagonist (AID 1259383; calls by dose curve; further: top concentration of the series differs between compounds; nearly all actives have a fitted effect of over 15% in size). The conditions noted are these: VM7Luc4E2 cells, ERE-luciferase, +ICI-182,780, 22 h; series mostly up to 92.4 µM. In outline:
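VM7Luc4E2 cells (endogenous full-length ER-alpha, 4×ERE-luciferase) were precultured 5 days in phenol red-free medium with 10% charcoal-stripped FBS, given 10.0nM ICI-182,780 (final), then treated with compounds at 15 concentrations for 22hr at 37C; luminescence read with ONE-Glo.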

Experiment [9] is described as follows: qHTS assay to identify small molecule agonists or antagonists of the thyroid stimulating hormone receptor (TSHR) signaling pathway - wild type cell line counter screen (AID 1259384; calls by dose curve). Conditions: HEK293 wild type, cAMP HTRF counter-screen, stronger effect = higher value; series mostly up to 92.4 µM. In outline: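 Wild-type HEK293 cells were plated 18 h at 37 C/5% CO2, pin-dosed with compound plus Ro20-1724 medium, held 30 min at room temperature, then given cAMP-d2 and anti-cAMP-cryptate; fluorescence was read after 1 h. Fifteen concentrations, triplicate.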

Experiment [10] addresses Thyrotropin receptor (Homo sapiens) (UniProt P16473). In words: qHTS assay to identify small molecule antagonists of the thyroid stimulating hormone receptor (TSHR) signaling pathway (AID 1259385; calls by dose curve; further: nearly all actives have a fitted effect of over 20% in size; further: potency means the concentration at half of the fitted maximal effect). Conditions: TSHR-HEK293 cAMP HTRF, TSH-stimulated antagonist mode; series mostly up to 92.4 µM. In outline: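 TSHR-HEK293 cells were plated and held 18 h at 37C/5% CO2, then given compound plus Ro20-1724 and stimulated with TSH at 1.5 ng/mL final. After 30 min at room temperature, cAMP was detected with cAMP-d2/anti-cAMP-cryptate (1 h) by fluorescence.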

A short description of experiment [11]: qHTS assay to identify small molecule antagonists of the sonic hedgehog signaling (Shh) pathway - cell viability counter screen (AID 1259367). Further: potency means the concentration at half of the fitted maximal effect; nearly all actives have a fitted effect of over 55% in size. Conditions: NIH/3T3 Gli1-Luc viability, CellTiter-Fluor, 24 h; series mostly up to 42.5 µM. The method in brief: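 After a 4 hr settling period, 3T3 Gli1-Luc cells were treated with DMSO-dissolved chemicals and conditioned medium, kept 24 hr at 37C in 5% CO2, and assayed for viability by CellTiter-Fluor fluorescence following 1 hr reagent incubation.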

A short description of experiment [12]: qHTS assay to identify small molecule agonists of the estrogen receptor alpha (ER-alpha) signaling pathway in the presence of an antagonist - cell viability counter screen (AID 1259386). Further: nearly all actives have a fitted effect of over 30% in size. Further: potency means the concentration at half of the fitted maximal effect. The conditions noted are these: VM7Luc4E2 viability, CellTiter-Fluor fluorescence, 22 h; series mostly up to 92.4 µM. The method in brief: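 VM7Luc4E2 cells (endogenous full-length ER-alpha, 4×ERE-luciferase) were held 5 days in phenol red-free medium with 10% charcoal-stripped FBS, plated, then given 10.0nM ICI-182,780 and compounds at 15 concentrations for 22hr at 37C; viability read by CellTiter-Fluor fluorescence.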

In experiment [13] the target is Progesterone receptor (Homo sapiens) (UniProt P06401). In words: qHTS assay to identify small molecule agonists of the progesterone receptor (PR) signaling pathway (AID 1346784; calls by dose curve; further: nearly all actives have a fitted effect of over 30% in size). The conditions noted are these: PR-UAS-bla HEK293T, beta-lactamase FRET ratio, 16 h; series mostly up to 92.4 µM. In outline: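 HEK 293T PR-UAS-bla reporter cells, 2% charcoal-stripped FBS; 6 hr settle at 37C/5% CO2, compound (DMSO) 16 hr, LiveBLAzer B/G FRET substrate 2 hr RT, fluorescence intensity read.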
Sequence of Progesterone receptor (Homo sapiens) (P06401 whole entry, looked up): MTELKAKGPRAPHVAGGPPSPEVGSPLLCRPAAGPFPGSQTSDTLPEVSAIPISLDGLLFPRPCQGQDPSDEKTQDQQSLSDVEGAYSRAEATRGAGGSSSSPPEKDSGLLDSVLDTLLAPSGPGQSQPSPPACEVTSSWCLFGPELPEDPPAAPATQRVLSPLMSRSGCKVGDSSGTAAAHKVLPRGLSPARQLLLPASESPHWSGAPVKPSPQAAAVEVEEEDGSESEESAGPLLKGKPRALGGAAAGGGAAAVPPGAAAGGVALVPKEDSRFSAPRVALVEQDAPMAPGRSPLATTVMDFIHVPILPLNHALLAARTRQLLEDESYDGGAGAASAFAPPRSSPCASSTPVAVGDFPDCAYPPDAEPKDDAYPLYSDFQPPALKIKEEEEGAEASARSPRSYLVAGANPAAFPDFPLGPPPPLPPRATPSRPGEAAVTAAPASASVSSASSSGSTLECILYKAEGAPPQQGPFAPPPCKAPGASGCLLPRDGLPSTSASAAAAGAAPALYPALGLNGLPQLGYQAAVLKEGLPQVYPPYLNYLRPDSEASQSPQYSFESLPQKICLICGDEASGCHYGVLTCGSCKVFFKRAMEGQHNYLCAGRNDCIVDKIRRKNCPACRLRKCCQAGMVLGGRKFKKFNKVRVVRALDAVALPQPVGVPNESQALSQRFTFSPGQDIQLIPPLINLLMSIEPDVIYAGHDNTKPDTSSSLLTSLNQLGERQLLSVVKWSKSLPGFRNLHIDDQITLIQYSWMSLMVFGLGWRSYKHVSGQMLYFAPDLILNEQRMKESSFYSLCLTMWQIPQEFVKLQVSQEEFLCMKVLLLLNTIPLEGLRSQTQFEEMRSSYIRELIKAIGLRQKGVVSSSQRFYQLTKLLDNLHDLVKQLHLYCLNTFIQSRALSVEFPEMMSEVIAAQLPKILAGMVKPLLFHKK

Experiment [14] is described as follows: qHTS assay to identify small molecule HDAC inhibitors (AID 1259364). Further: top concentration of the series differs between compounds; nearly all actives have a fitted effect of over 45% in size. The conditions noted are these: HCT-116 HDAC-Glo I/II luminescence, 2 h; series mostly up to 92.4 µM. The method in brief:
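Wild-type HCT-116 cells were plated overnight, exposed to compounds for 2 h at 37 °C, then given HDAC-Glo class I/II luminogenic reagent for 30 min at room temperature before luminescence was read.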

In experiment [15] the target is Estrogen receptor beta (Homo sapiens) (UniProt Q92731). In words: qHTS assay to identify small molecule agonists of the estrogen receptor beta (ER-beta) signaling pathway (AID 1259377; active means well fitted activation curve with a large enough effect in the signal ratio in the repeat runs, not every such curve was filed as active; the % refers to the signal ratio). The conditions noted are these: ER-beta-UAS-bla HEK293T, beta-lactamase FRET ratio, 16 h; series mostly up to 92.4 µM. In outline:
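Beta-lactamase reporter readout: fluorescence of LiveBLAzer B/G FRET substrate after 2 h at room temperature, following 16 h compound treatment of ER-beta-UAS-bla HEK293T cells at 37C in 2% charcoal-stripped FBS medium.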

Sequence of Estrogen receptor (Homo sapiens) (P03372 whole entry, looked up): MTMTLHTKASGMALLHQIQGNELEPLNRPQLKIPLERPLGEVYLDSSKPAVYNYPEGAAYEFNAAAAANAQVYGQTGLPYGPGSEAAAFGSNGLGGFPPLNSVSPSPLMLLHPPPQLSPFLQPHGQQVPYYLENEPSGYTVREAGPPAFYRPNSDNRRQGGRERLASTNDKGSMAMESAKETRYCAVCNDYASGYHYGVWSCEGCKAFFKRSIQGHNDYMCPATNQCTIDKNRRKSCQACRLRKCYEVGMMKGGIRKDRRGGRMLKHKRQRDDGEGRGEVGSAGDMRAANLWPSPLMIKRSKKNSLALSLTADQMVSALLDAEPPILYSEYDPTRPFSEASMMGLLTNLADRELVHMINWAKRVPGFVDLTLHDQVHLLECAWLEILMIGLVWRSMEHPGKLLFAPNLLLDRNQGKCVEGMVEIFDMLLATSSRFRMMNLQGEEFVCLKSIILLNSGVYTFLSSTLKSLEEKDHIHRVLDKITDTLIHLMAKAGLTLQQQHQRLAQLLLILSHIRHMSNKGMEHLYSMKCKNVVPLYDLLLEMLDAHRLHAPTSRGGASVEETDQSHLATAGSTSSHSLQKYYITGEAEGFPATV
Sequence of Thyrotropin receptor (Homo sapiens) (P16473 whole entry, looked up): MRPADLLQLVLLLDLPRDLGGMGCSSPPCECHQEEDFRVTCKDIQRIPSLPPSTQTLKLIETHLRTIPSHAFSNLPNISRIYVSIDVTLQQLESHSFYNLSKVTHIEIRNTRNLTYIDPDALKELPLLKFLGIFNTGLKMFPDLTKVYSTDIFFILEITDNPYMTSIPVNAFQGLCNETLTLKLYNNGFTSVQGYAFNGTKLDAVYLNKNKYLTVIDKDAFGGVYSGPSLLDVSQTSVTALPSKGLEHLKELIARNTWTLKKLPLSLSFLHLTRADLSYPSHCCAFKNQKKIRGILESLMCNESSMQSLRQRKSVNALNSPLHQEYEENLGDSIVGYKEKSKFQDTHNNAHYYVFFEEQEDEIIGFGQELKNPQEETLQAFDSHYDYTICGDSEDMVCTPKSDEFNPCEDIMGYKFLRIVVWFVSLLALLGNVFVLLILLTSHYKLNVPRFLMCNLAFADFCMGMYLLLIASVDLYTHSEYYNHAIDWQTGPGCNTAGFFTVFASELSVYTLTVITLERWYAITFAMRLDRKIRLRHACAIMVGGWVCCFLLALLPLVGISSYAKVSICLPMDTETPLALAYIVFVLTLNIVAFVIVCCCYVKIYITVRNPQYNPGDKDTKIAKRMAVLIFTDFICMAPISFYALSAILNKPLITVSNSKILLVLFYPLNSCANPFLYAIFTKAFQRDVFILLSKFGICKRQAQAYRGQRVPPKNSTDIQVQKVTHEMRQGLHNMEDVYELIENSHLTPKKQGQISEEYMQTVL
Sequence of Estrogen receptor beta (Homo sapiens) (Q92731 whole entry, looked up): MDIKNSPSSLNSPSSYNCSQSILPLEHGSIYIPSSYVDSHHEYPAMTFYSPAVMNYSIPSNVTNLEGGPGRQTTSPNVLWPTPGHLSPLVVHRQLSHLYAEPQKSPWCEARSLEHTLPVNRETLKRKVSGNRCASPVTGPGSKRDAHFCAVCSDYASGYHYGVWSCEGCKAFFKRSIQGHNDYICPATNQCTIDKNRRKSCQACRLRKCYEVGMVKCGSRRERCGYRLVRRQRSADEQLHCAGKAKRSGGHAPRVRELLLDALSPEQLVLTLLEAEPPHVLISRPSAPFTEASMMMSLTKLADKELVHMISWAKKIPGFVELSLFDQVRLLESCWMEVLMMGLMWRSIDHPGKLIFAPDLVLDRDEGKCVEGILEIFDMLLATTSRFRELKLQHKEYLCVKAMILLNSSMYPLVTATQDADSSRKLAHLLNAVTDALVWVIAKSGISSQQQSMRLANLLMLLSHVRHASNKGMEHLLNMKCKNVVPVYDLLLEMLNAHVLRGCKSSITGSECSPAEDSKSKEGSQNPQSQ

Regarding `NC(=O)C1(N2CCCCC2)CCN(CCCN2c3ccccc3CCc3ccc(Cl)cc32)CC1`, the Potency result in experiment [1], in experiment [3] and in experiment [8] was “inactive” in each case. The Potency in experiment [2] is 23.7 µM (active); in experiment [4], 8.41 µM (active); in experiment [5], 23.7 µM (active); in experiment [6] it was 13.3 µM (active); in [7] it was 21.1 µM (active); in experiment [10], 29.8 µM (active). Also, the outcome in [9] was inactive.

In the case of `O=C1C=CC(=O)N1c1ccc(Cc2ccc(N3C(=O)C=CC3=O)cc2)cc1`, the Potency entry in experiment [1], in experiment [3], in [8], in experiment [12] and in [13] was “inactive” throughout. In addition, the Potency is 7.7 µM (active) in experiment [2]; 21.7 µM (active) in experiment [11]; 48.6 µM (active) in [5]; 48.6 µM (active) in experiment [6]; 48.6 µM (active) in experiment [10]. Also, the compound was classed as inactive in experiment [9].

For the compound `CC1=C(/C=C/C(C)=C/C=C/C(C)=C/C=O)C(C)(C)CCC1`, the Potency entry in experiment [14] and in experiment [3] was “inactive” throughout. Besides, the Potency was 30.5 µM (active) in experiment [2]; 60.8 µM (active) in experiment [11]; 15.3 µM (active) in experiment [4]; 60.8 µM (active) in experiment [5]; 24.2 µM (active) in [6]; 30.5 µM (active) in experiment [7]. Also, the Potency in experiment [12] is 60.8 µM (active). Also, in [9], the compound was classed as inactive.

Regarding `Cc1cc(=O)oc2cc(N(C)C)ccc12`, the Potency entry in experiment [14], in experiment [1], in [3] and in experiment [4] was “inactive” throughout. The result in [9] was inactive.

With `CC(C)c1ccc2c(c1)CC[C@H]1[C@](C)(CN)CCC[C@]21C`, the Potency entry in experiment [1], in experiment [12] and in experiment [13] was “inactive” each time. The Potency in experiment [2] is 48.6 µM (active); in experiment [4], 15.4 µM (active); in [5], 43.3 µM (active); in experiment [6], 54.5 µM (active); in experiment [7], 61.1 µM (active). The result in experiment [9] was inactive.

With `Cc1ccc(O)c(C(C)(C)C)c1`, the Potency result in experiment [1], in [2], in experiment [3], in [5], in experiment [7] and in experiment [10] was “inactive” each time. The Potency entry in experiment [12] is “inactive”. Further, the outcome in experiment [9] was inactive.

Turning to `CNCc1cc(F)ccc1Oc1ccc(Cl)c(Cl)c1`, the Potency entry in [14], in experiment [1], in experiment [3], in [15], in experiment [8] and in [10] was “inactive” throughout. For the same compound, the results for the Potency in [4], in experiment [5] and in experiment [6] were 12.2 µM (active), 54.5 µM (active) and 27.3 µM (active), respectively. The compound was classed as inactive in [9].

For `O=[N+]([O-])c1cc([N+](=O)[O-])c2ccc(S(=O)(=O)O)cc2c1O`, the Potency entry in experiment [1], in experiment [6] and in experiment [7] was “inactive” throughout. The Potency was 13.6 µM (active) in experiment [2], 8.58 µM (active) in [11], 21.6 µM (active) in experiment [5] and 19.2 µM (active) in [12].
